About 79,000 compounds went through this panel and 15% of them were active in at least one assay; those are over-represented in the sample as a whole. Unmarked numbers belong to inactive results. Active and inactive are the calls of the source. Cut-off read from the data, not from the text of the source: active = growth inhibition above about 70%; inactive = the rest.
Legend:
[1] = NCI Yeast Anticancer Drug Screen. Data for the rad50 strain (AID 155);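 note: 0% = growth of vehicle-only cultures of the same strain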; conditions: S. cerevisiae rad50 strain growth inhibition, hits give high values
In short: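 Readout: growth inhibition relative to vehicle-treated cultures. Compound exposure was carried out in a genetically defined yeast strain deficient in DNA damage repair.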

[2] = NCI Yeast Anticancer Drug Screen. Data for the mec2-1 strain (AID 157); conditions: S. cerevisiae mec2-1 strain, hits give high values
In short: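 Test agents were screened against the mec2-1 yeast strain, with defined DNA repair or cell cycle alteration. Growth was scored as inhibition against vehicle-only controls.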

[3] = NCI Yeast Anticancer Drug Screen. Data for the sgs1 mgt1 strain (AID 161);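 note: 0% = growth of cultures given vehicle only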; conditions: S. cerevisiae sgs1 mgt1 strain, hits give high values
In short: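 Test agents were incubated with a DNA-repair-mutant yeast strain. Growth was then read and compared against vehicle-treated controls.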

[4] = NCI Yeast Anticancer Drug Screen. Data for the cln2 rad14 strain (AID 165);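 note: 0% = growth equal to vehicle treated cultures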; conditions: S. cerevisiae cln2 rad14 strain, hits give high values
In short: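 Growth of compound-exposed yeast (cln2 rad14 genotype) measured and expressed as inhibition relative to vehicle.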

[5] = NCI Yeast Anticancer Drug Screen. Data for the bub3 strain (AID 167); conditions: S. cerevisiae bub3 mutant strain, hits give high values
In short: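 Readout: yeast growth inhibition, expressed relative to vehicle-only wells. The test organism is a mutant strain from a panel with lesions in DNA repair or checkpoint genes.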

[6] = NCI Yeast Anticancer Drug Screen. Data for the mlh1 rad18 strain (AID 175); conditions: S. cerevisiae mlh1 rad18 strain growth inhibition, hits give high values
In short: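 In this whole-cell yeast screen, a strain with altered DNA damage repair is challenged with compound, and its growth is measured against matched vehicle-treated controls.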

[7] = at 5.0 µM (retest, dose inferred, filed as 0.5)
[8] = at 50.0 µM (retest, dose inferred, filed as 5.0)

SMILES | growth inhibition [1, 7] | growth inhibition [1, 8] | growth inhibition ([1]; at 50.0 µM) | growth inhibition [2, 7] | growth inhibition [2, 8] | growth inhibition ([2]; at 50.0 µM) | growth inhibition [3, 7] | growth inhibition [3, 8] | growth inhibition ([3]; at 50.0 µM) | growth inhibition [4, 7] | growth inhibition [4, 8] | growth inhibition ([4]; at 50.0 µM) | growth inhibition [5, 7] | growth inhibition [5, 8] | growth inhibition ([5]; at 50.0 µM) | growth inhibition [6, 7] | growth inhibition [6, 8] | growth inhibition ([6]; at 50.0 µM)
CCN(CC)CCNc1ccc([N+](=O)[O-])c2sc3ccccc3c(=O)c12 | 46% | 95% (active) | 86.2% (active) | 13% | 85% (active) | 90.7% (active) | 19% | 84% (active) | 41.2% | 12% | 60% | 20.5% | 27% | 98% (active) | 17.7% | 33% | 88% (active) | 90.3% (active)
CC1(C)N=c2cc3c(cc2N1c1ccc(Cl)cc1)=Nc1ccccc1N3c1ccc(Cl)cc1 | 17% | -4% | 96.1% (active) | 7% | -4% | 94.2% (active) | 16% | 1% | 97.1% (active) | 10% | -4% | 95.2% (active) | 7% | 1% | 94% (active) | 35% | -5% | 96.3% (active)
CCCN(CCC)C(=O)c1ccc(C)cc1 | 1% | 21% | 4.3% | 2% | 5% | 97.9% (active) | 2% | 5% | 0.05% | 3% | 24% | -17.1% | 3% | 28% | 2.9% | -3% | 17% | 7.2%
CCOC(=O)NC(/C=C/c1ccccc1)NC(=O)OCC | -2% | -27% | 61.8% | -1% | -31% | 29.6% | -4% | -29% | 30.1% | 5% | -33% | 29.9% | 2% | -20% | 11.8% | 1% | -26% | 83.6% (active)
COc1cc(/C=C2\SC(=S)N(/C=C/c3nc4ccccc4[nH]c3=O)C2=O)cc(OC)c1OC | -9% | 57% | 8.55% | -10% | 45% | 14.7% | -3% | 24% | 63.1% | -29% | 58% | 34.5% | -8% | 44% | -4.8% | 3% | 42% | 55.1%
CCN(CC)CC(O)c1cc(-c2ccc(Cl)cc2)nc2cc(Cl)ccc12 (stereo not given) | 2% | 99% (active) | 98% (active) | -3% | 100% (active) | 93.9% (active) | -1% | 99% (active) | 99.7% (active) | -2% | 99% (active) | 47.9% | -3% | 99% (active) | 78.5% (active) | 11% | 99% (active) | 98.3% (active)
CCCCCCCCCCCCCCCCCC[S+](C)CC (stereo not given) | 97% (active) | 94% (active) | 90.2% (active) | 99% (active) | 98% (active) | 92.9% (active) | 99% (active) | 99% (active) | 92.9% (active) | 98% (active) | 98% (active) | 91.6% (active) | 99% (active) | 98% (active) | 91.5% (active) | 98% (active) | 97% (active) | 90.3% (active)
O=C(C[P+](c1ccccc1)(c1ccccc1)c1ccccc1)c1ccccc1 | 0% | 10% | 11.8% | 9% | 14% | 23.4% | -7% | 11% | 22.1% | 18% | 12% | 8% | 2% | 8% | 16.6% | 5% | -46% | 34.6%
O=[N+]([O-])CC(O)c1ccccc1 (stereo not given) | 4% | 26% | 98.4% (active) | -1% | -3% | 52.2% | -2% | 1% | 50.2% | -2% | -1% | 98.6% (active) | -2% | 1% | 50.9% | -2% | 4% | 51.9%
O=C(/C(Cl)=N/O)c1ccc(-c2ccccc2)cc1 | 8% | 97% (active) | 99.3% (active) | 5% | 98% (active) | 59.4% | 2% | 98% (active) | 95.5% (active) | 15% | 93% (active) | 99.2% (active) | 6% | 97% (active) | 99.7% (active) | 13% | 97% (active) | 99.3% (active)
CC1(C=O)CCC23COC4(CCC5C6(C)CCC(OC7OCC(OC8OC(CO)C(O)C(OC9OC(CO)C(O)C(O)C9O)C8OC8OCC(O)C(O)C8O)C(O)C7OC7OC(CO)C(O)C(O)C7O)C(C)(C)C6CCC5(C)C4(C)CC2O)C3C1 (stereo not given) | 22% | 93% (active) | 66.8% | 14% | 96% (active) | 85.2% (active) | 9% | 96% (active) | 88.2% (active) | 18% | 94% (active) | 86.2% (active) | 16% | 97% (active) | 87.1% (active) | 22% | 98% (active) | 82.3% (active)
C=CCO/N=C/c1cc(NC(=S)c2ccoc2C)ccc1Cl | 13% | 86% (active) | 83.9% (active) | 6% | 86% (active) | 85.5% (active) | 1% | 85% (active) | 83.2% (active) | -11% | 80% (active) | 84.3% (active) | -4% | 90% (active) | 80.4% (active) | 4% | 91% (active) | 76.7% (active)
CCN(CC)CC(O)CNc1ccc(NCC2CO2)c2c1C(=O)c1ccccc1C2=O (stereo not given) | 71% (active) | 76% (active) | 34.1% | 23% | 79% (active) | 25.6% | 76% (active) | 84% (active) | 48.8% | 49% | 83% (active) | 56% | 43% | 59% | -36% | 52% | 74% (active) | 59%
Oc1ccc(Cl)cc1Cc1cc(Cl)ccc1O | -1% | 99% (active) | 3.65% | -3% | 99% (active) | 10.3% | 0% | 99% (active) | -2.55% | -16% | 99% (active) | 24.6% | -3% | 99% (active) | 16.6% | -5% | 99% (active) | -7.85%
Oc1ccc(Cl)cc1C(c1cc(Cl)ccc1O)C(Cl)(Cl)Cl | 99% (active) | 99% (active) | 99.5% (active) | 99% (active) | 99% (active) | 99.6% (active) | 100% (active) | 100% (active) | 99.4% (active) | 99% (active) | 99% (active) | 99.1% (active) | 100% (active) | 99% (active) | 99.5% (active) | 99% (active) | 99% (active) | 99.2% (active)
Oc1ccc2ccccc2c1N=Nc1ccccn1 | 35% | 91% (active) | 98.2% (active) | -4% | 96% (active) | 96.7% (active) | 19% | 96% (active) | 97.3% (active) | 10% | 94% (active) | 92.8% (active) | -26% | 92% (active) | 96.7% (active) | 27% | 94% (active) | 97.7% (active)
C(=N\Nc1ccc2ccccc2n1)/c1ccccn1 | 49% | 72% (active) | 90.7% (active) | 30% | 78% (active) | 92.6% (active) | 46% | 85% (active) | 93.1% (active) | 31% | 63% | 90.7% (active) | 44% | 81% (active) | 92.3% (active) | 50% | 87% (active) | 92.1% (active)
CCCCCCCCCCCC[S+](C)CC(=O)[O-] (stereo not given) | 20% | 74% (active) | 23.2% | 5% | 70% (active) | 48.8% | -2% | 78% (active) | 39.5% | 11% | 64% | 72% (active) | 19% | 89% (active) | 27.9% | 10% | 41% | 72.8% (active)
COc1ccc(NC(=O)/C(=C/N2C(=O)/C(=C/c3ccc(OC)c(OC)c3)NC2=S)C(C)=O)cc1 | 5% | 66% | 54.3% | -3% | 85% (active) | 53.1% | -5% | 86% (active) | 51.9% | -22% | 51% | 37% | -21% | 76% (active) | 64.8% | -6% | 82% (active) | 76.7% (active)
C/C(=N/NC(N)=S)c1ccc(C)cc1 | -4% | 40% | 69% | -4% | 6% | 3.5% | -5% | 2% | 40.2% | -11% | -22% | 2.3% | -13% | -8% | 45% | -4% | 20% | 66.1%
